Compound activity: PubChem BioAssay, several laboratories
VLA-4 inh – inhibition in a human VLA-4 binding assay | P13612 | VLA-4 expressing cells, ligand binding flow cytometry | inhibition, % (about 7 µM as worked out from the volumes in the protocol) | 0.2% of 330,000 active | AID 2557; in the data active = inhibition above about 50%
Target sequence (P13612 whole entry, looked up): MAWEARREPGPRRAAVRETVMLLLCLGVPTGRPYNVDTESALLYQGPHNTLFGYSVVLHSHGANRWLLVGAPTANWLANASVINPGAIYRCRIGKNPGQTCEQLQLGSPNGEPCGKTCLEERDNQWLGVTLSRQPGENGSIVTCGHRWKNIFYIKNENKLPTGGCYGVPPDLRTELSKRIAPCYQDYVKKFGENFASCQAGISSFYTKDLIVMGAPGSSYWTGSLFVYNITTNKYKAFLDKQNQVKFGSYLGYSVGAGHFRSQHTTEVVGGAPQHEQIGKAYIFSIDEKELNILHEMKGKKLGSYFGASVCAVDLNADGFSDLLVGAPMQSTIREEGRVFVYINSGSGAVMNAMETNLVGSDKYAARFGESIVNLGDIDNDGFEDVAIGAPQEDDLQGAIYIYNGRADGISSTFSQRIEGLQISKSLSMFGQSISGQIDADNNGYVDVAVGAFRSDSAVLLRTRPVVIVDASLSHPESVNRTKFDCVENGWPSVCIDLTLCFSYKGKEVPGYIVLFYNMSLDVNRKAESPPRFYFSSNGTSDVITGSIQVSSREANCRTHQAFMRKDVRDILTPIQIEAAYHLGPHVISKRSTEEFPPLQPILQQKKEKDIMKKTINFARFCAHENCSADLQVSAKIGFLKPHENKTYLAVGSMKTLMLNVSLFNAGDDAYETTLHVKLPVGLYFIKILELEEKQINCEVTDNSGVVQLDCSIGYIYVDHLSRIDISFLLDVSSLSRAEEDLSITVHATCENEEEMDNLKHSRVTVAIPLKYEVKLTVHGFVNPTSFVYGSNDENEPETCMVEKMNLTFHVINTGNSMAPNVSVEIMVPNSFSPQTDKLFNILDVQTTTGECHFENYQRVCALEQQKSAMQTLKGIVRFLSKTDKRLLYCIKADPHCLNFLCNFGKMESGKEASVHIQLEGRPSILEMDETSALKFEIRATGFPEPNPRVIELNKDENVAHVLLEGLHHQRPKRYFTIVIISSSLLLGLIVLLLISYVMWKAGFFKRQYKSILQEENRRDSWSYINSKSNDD
JMJD2C inh – blocks human GASC-1 demethylase activity | GST-JMJD2C(1-420) H3K9me3 demethylation, DELFIA europium | inhibition, % at 2.35 µM | 0.069% of 330,000 active | AID 2099;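 active = more than half of a compound's replicate wells show inhibition beyond 50%, single wells judged on their own value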;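 also: signal counts dimethyl H3K9 product captured on neutravidin plate; 0% = median of DMSO wells and 100% = 0.3 times that DMSO median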
pCIP destab – compounds decreasing mouse p/CIP protein stability. decrease of EGFP signal, % at 10 µM. 0.01% of 290,000 active. F442A p/CIP-EGFP cells, EGFP fluorescence, 16 h;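 active = EGFP signal decrease of at least 30% at 10 µM or well 3 SD below plate mean, unless failing retest; inactive = the rest, including hits failing retest or dose response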
GPR7 antag – blocks human GPR7 receptor signaling; GPR7-expressing cells, fluorescence antagonist assay; inhibition, % at 4.4 µM; AID 1861; 1.1% of 290,000 active; in the data active = inhibition above about 16%, passing the limit was not always enough;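 also: cells stimulated with the agonist NPW; 0% = agonist with vehicle and 100% = vehicle without agonist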
* marks the source's active call; other numbers are inactive results; . = no result given. Compounds with a hit are over-represented: about 1.2% of the library has one in this group of screens.

SMILES	VLA-4 inh	JMJD2C inh	pCIP destab	GPR7 antag
Cc1ccc(S(=O)(=O)N2CCN(c3nc(C)nc4sc(C)c(C)c34)CC2)cc1	.	-6.2	-1.4	13.8*
C[C@H](CO)N1C[C@H](C)[C@@H](CN(C)Cc2ccc3c(c2)OCO3)Oc2ccc(NC(=O)Cn3cnnn3)cc2C1=O	6.0	60.5*	.	.
CN(C)C1(CNC(=S)Nc2ccccc2C(F)(F)F)CCCCC1	-6.7	-7.1	1.3	-3.2
COc1ccc(CN(C(=O)c2ccc(-c3ccccc3)[nH]2)C(C(=O)NCC2CCCO2)c2ccc(C)o2)cc1 (stereo not drawn)	-2.7	6.9	-5.0	-4.1
Cc1cc(C)nc(NCc2ccc(Cl)cc2)n1	-7.0	68.1*	-0.8	-6.6
O=S(=O)(Nc1ccncc1Cl)c1cc(Cl)ccc1Cl	4.0	8.5	5.3	20.3*
COc1ccc(C)cc1NC(=O)c1ccc(S(=O)(=O)N2CCCCC2)cc1	-9.5	7.7	-11.8	-3.3
CCOc1ccc2ccccc2c1C(=O)N1CCN(c2ccccc2)CC1	5.5	0.8	11.7	19.8*
CC[C@@H](C)[C@@H](C(=O)N1CCN(C(=O)OC(C)(C)C)CC1)n1cc(CCCCNC(=O)OC(C)(C)C)nn1	1.6	6.8	6.7	-23.7
CC(C)CN(C(=O)COc1ccc(-c2nnco2)cc1)C1CCS(=O)(=O)C1 (stereo not drawn)	2.3	-8.3	-11.0	-16.1
Cc1cccc(C(=O)NNC(=O)C2CC2)c1	1.8	22.4	-5.7	-19.4
CCc1ccc(OS(=O)(=O)c2cn(C)c(=O)n(C)c2=O)cc1	8.4	-0.9	-3.8	-1.0
COc1ccc2c(c1)OC[C@H]1[C@H]2N2C(=O)CNC(=O)[C@@]2(C)[C@H]1c1ccccc1	3.4	59.2*	.	.
COC(=O)C1CCN(C(=O)C(C)Oc2ccc(Cl)cc2Cl)CC1 (stereo not drawn)	6.3	2.3	-11.7	19.6*
O=C(CCC(=O)Nc1ccccc1)N/N=C/c1ccncc1	-13.4	-2.4	.	.
COc1ccc(C(=O)N2CCN(c3ccc(C)cc3)CC2)cc1OC	7.0	0.3	-4.8	15.8*
C[C@H](CO)N1C[C@H](C)[C@@H](CN(C)C(=O)Nc2ccc3c(c2)OCO3)Oc2ccc(NC(=O)Cn3cnnn3)cc2C1=O	-1.5	68.4*	.	.
NC(=O)c1sc2nc(N3CCCCC3)c3c(c2c1N)CCCC3	8.8	6.5	4.7	-8.6
Cc1ccc2nc(-c3ccncc3)cc(-c3ccccc3)c2c1	0.7	-3.6	1.0	-14.7
Cc1cc(NC(=O)CS(=O)(=O)c2ccc(Cl)cc2)no1	19.1	-4.0	1.4	-10.5
CNC[C@@H]1Oc2c(NC(=O)Nc3ccccc3)cccc2C(=O)N([C@@H](C)CO)C[C@H]1C	2.1	50.9*	.	.
Cc1ccc(-c2csc3nc4cc(C(=O)NC5CCC(O)CC5)ccc4c(=O)n23)cc1 (stereo not drawn)	-8.2	66.6*	-12.5	.
COc1cc(C(=O)OCC(=O)NCCC2=CCCCC2)ccc1OCC(C)C	9.3	11.3	.	.
O=C1CN(C(=O)COC(=O)CCc2ccccc2O)c2ccccc2N1	16.7	-13.7	.	.
CN1CCN(c2nc3ccccn3c(=O)c2/C=C(\C#N)S(=O)(=O)c2ccc(Cl)cc2)CC1	-1.9	89.8*	-9.5	-8.0
SMILES	VLA-4 inh	JMJD2C inh	pCIP destab	GPR7 antag
CCN1C(=O)[C@H]2[C@@H](c3ccc(OC)cc3)N3C(=O)CN(CCOC)C(=O)[C@@]3(Cc3ccccc3)[C@H]2C1=O	27.8	7.2	-7.7	2.7
NC(=O)C1CCN(C(=O)c2cc(-c3ccc(Cl)cc3)nc3ccccc23)CC1	-8.2	-3.1	.	.
O=C1C=CC(=O)N1Cc1ccccc1	53.6*	-11.8	8.0	-18.1
Cc1ccc2c(c1)C(=O)C(=O)N2CCOc1ccccc1	36.9	-3.0	-19.3	32.8*
CC(NC(=O)Cn1ncc(Cl)c(Cl)c1=O)C12CC3CC(CC(C3)C1)C2 (stereo not drawn)	24.0	-1.9	-13.7	23.4*
COc1ccc(C)cc1NS(=O)(=O)c1ccc2c(c1)N(C)CCO2	-5.5	1.0	-15.3	-2.2
C1=C(c2sc3ccccc3c2-c2ccc(OCCN3CCOCC3)cc2)CCCC1	17.8	-3.6	.	.
COc1ccc(C(CCN(Cc2ccc(OC)c(OC)c2)C(C)=O)C(C)C)cc1 (stereo not drawn)	25.6	3.4	1.3	1.3
CC1CCC(=O)N(CCC#N)CC1 (stereo not drawn)	24.2	-4.6	4.3	0.2
CC(C)(C)c1ccc(-n2nc(C#N)c(Cl)cc2=O)cc1	.	-20.4	20.7	84.5*
O=C(NCCNCc1ccc(F)cc1)c1ccco1	24.1	9.3	-10.8	-9.3
Cc1cccc(NC(=O)CCc2ccc(S(=O)(=O)NC3CCCCC3)cc2)c1	3.2	-0.2	2.1	3.0
Cn1c(SCc2c(F)cccc2Cl)nc2c(c1=O)SCC2	0.6	-1.7	-6.5	20.0*
N#CCSc1nnc(COc2ccc3ccccc3c2)o1	5.0	14.1	-25.1	12.2
O=C(CCN1C(=O)c2ccccc2S1(=O)=O)N1CCN(c2cccc(Cl)c2)CC1	-15.3	-5.7	.	.
CCN1/C(=C/c2sc(-c3ccccc3C)c[n+]2C)Sc2ccccc21	.	4.8	-7.8	47.2*
CCOC(=O)N1CCC(NC(=O)c2cccn3c(=O)c4cc(Br)ccc4nc23)CC1	3.5	-25.0	40.1*	-2.1
C[C@H](CO)N1C[C@H](C)[C@@H](CN(C)S(=O)(=O)c2ccc(F)cc2)Oc2c(NC(=O)CCC(F)(F)F)cccc2C1=O	2.1	26.4	.	.
COc1ccc(NC(=O)/C(Cl)=C(/Cl)S(=O)(=O)Cc2ccc(C)cc2)cn1	.	5.0	-2.7	24.1*
O=C(OCc1ccccc1)c1cn(-c2ccccc2)nc1-c1ccncc1	-6.1	4.4	-11.8	-13.3
Cc1ccc(Cl)cc1N1CCN(S(=O)(=O)N2CCCCC2)CC1	-27.2	-16.3	-15.4	22.7*
C[C@]12C=CC(=O)C=C1CC[C@@H]1[C@@H]2[C@@H](O)C[C@@]2(C)[C@H]1CC[C@]2(O)C(=O)COC(=O)CCC(=O)O	14.6	.	1.0	-16.9
O=C(COC(=O)C1(c2ccc(F)cc2)CCCC1)NCc1ccco1	6.4	-11.2	6.8	-7.4
COc1ccccc1-c1nnc2sc(-c3cc4ccccc4o3)nn12	6.3	-5.4	-2.5	18.2*
O=C(NCc1ccc(Cl)cc1Cl)C1CC(=O)N(Cc2ccccc2)C1 (stereo not drawn)	-7.0	-22.8	18.7	4.5
SMILES	VLA-4 inh	JMJD2C inh	pCIP destab	GPR7 antag
O=C(Nc1cccnc1)c1cc(-c2ccc(Cl)c(Cl)c2)on1	-2.5	-17.5	0.0	5.2
COc1cccc(N2CCN(c3ncnc4c3[nH]c3ccc(F)cc34)CC2C)c1 (stereo not drawn)	-18.6	5.5	-14.2	84.4*
CCOC(=O)Cn1c(=N)n(CCOc2ccc(Br)cc2)c2ccccc21	2.1	17.6	-5.4	18.9*
N#CC1(NC(=O)CN2CCN(S(=O)(=O)c3ccccc3F)CC2)CCCC1	-7.7	-15.3	-3.8	-7.5
O=C(Cn1ncc(Cl)c(Cl)c1=O)N1CCN(S(=O)(=O)c2ccc3ccccc3c2)CC1	22.2	-0.1	-16.0	39.8*
CN1C(=O)CC(N2CCC(c3nc4ccccc4[nH]3)CC2)C1=O (stereo not drawn)	-6.1	6.3	-0.1	-2.7
